MITF inh: MITF inhibitors, primary screen, biochemical, AlphaScreen, human; Microphthalmia-associated transcription factor (Homo sapiens), O75030; AlphaScreen MITF homodimerization, bead proximity signal; inhibition, % at 2.6 µM; actives 0.91% (n = 650,000); in the data active = inhibition above about 50%;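 also: 0% = vehicle wells with protein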
Target sequence (O75030 whole entry, looked up): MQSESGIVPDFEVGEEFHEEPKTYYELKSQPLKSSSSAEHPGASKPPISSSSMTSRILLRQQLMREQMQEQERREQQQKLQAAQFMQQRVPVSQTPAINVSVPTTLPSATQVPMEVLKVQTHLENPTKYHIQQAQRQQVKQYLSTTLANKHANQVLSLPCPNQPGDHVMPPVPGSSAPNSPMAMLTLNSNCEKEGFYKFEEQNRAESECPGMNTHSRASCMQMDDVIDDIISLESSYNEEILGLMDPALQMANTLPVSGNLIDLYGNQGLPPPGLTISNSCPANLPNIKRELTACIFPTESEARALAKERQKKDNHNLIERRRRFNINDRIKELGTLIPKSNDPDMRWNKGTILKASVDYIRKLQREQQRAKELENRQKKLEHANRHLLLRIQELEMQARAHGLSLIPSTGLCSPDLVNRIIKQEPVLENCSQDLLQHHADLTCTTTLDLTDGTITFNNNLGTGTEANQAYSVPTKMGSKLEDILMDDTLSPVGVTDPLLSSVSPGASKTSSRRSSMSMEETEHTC
TEAD-YAP block: TEAD-YAP interaction inhibition, primary screen, TEAD-YAP interaction inhibitor project, luminescence, HEK-TIYL cells; inhibition, % at 9.12 µM; TEAD-Gal4/YAP UAS-luciferase luminescence; actives 1.4% (n = 640,000); in the data active = inhibition above about 32%;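 also: 0% = median of test compound wells and 100% = reference inhibitor wells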
GPR151 ag: activators of human GPR151, primary screen, cell-based, PathHunter beta-arrestin, luminescence; AID 1508602, 2020; actives 1% (n = 650,000); G-protein coupled receptor 151 (Homo sapiens), Q8TDV0; PathHunter beta-arrestin GPR151 cells; activation, % at 11.2 µM; in the data active = activation above about 4.9%;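 also: 0% = median of compound wells and 100% = cells with positive control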
FBW7 activator: FBW7 E3 ligase activators, primary screen, biochemical, AlphaScreen, human. F-box/WD repeat-containing protein 7 (Homo sapiens), Q969H0. AlphaScreen FBW7–phospho-cyclin E peptide binding, activator screen. normalized activity (activation), % at 26.1 µM. actives 0.13% (n = 650,000); in the data active = normalized activity above about 1.9%;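 also: purified mutant Fbw7 with reduced substrate affinity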
GPR151 conf act: GPR151 activators, triplicate retest, confirmation, cell-based, PathHunter beta-arrestin, luminescence | shares compounds with GPR151 ag | GPR151 PathHunter beta-arrestin cells, 90 min; % of EA-reagent control over plate median | activation, % at 11.2 µM | 6,700 tested, under 10 active;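 active = mean percent activation across replicates above the confirmation screen cutoff of 4.91%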
GPR119 ag: GPR119 activators in beta-arrestin cells, counter-screen for GPR151 activator project, cell-based, PathHunter beta-arrestin, luminescence, triplicate; shares compounds with GPR151 ag; 90 min; 0 = compound-well median, 100 = enzyme-acceptor control; activation, % at 11.2 µM; actives 0.3% (n = 6,700); AID 1508611, 2020;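 active = mean percent activation in the counterscreen above 29.09%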;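 also: counterscreen on off-target GPR119 to flag nonselective hits from the GPR151 activator screen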
* hit, by the source's call; . = no result shown. Most compounds without a hit are left out; they make up all but 3.4% or so of the library.

SMILES	MITF inh	TEAD-YAP block	GPR151 ag	FBW7 activator	GPR151 conf act	GPR119 ag
CC(=O)Nc1ccc(NC(=O)COc2ccc(Cl)cc2Br)cc1	7	-22	5.1*	0	0	15
CCOC(=O)CN1C(=O)c2ccccc2S1(=O)=O	-2	0	0	0	.	.
Cc1sc2nc(C3CC3)n(C3CCN(C(=O)c4ccccn4)CC3)c(=O)c2c1C	-13	-31	6.5*	0	1	3
COC(=O)c1ccc(NC(=O)Cn2nc3n(C)c4ccccc4n3c(=O)c2=O)cc1	3	-12	8.8*	0	1	2
O=C(Cc1cccnc1)N[C@H](Cc1ccc(Cl)cc1)c1nc2ccc(-c3cn[nH]c3)cc2c(=O)[nH]1	4	9	5.5*	0	1	12
c1ccc(-c2ccnc(Nc3ccc(-n4ccnn4)cc3)n2)cc1	13	-24	-1	0	.	.
O=S(=O)(c1ccc2oc(Nc3ccc(Cc4ccncc4)cc3)nc2c1)N1CCCCC1	-5	-8	0	0	.	.
CC(=O)c1ccc(NC(=O)C(=O)NC2CCCc3ccccc32)cc1 (configuration not stated)	5	-2	6.7*	0	0	-4
COC(=O)Cn1c(=O)n(-c2ccccc2)c(=O)c2oc3ccccc3c21	-3	-6	0	0	.	.
COCCNC(=O)c1cc(S(=O)(=O)N2CCCCC2)c[nH]1	14	8	0	0	.	.
COc1ccccc1NC(=O)C(=O)NCCc1ccc(S(N)(=O)=O)cc1	6	-1	0	0	.	.
COc1ccc(-c2cc(=O)c3cc(C)ccc3o2)cc1	-9	18	-5	0	.	.
CCCCOc1ccc(/C=c2\sc3nc(-c4ccncc4)nn3c2=O)cc1	0	9	5.1*	0	0	-2
COc1ccc(C2CC(=O)C3=C(C2)Nc2ccccc2N(C(=O)C(F)(F)F)C3c2ccccc2)cc1 (configuration not stated)	-11	5	5.1*	0	1	3
COc1ccc(N2C(SC)=NC(=Nc3ccccc3)C23CCCCC3)cc1	2	0	0	0	.	.
CN(C)c1ccc(NC2CC(=O)N(c3cccc4ccccc34)C2=O)cc1 (configuration not stated)	33	5	5.6*	0	0	4
CCOc1ccc(-n2nnnc2SCC(=O)N2CCOCC2)cc1	-14	3	5.3*	0	0	6
O=C(CCc1nnc(CCc2c[nH]c3ccccc23)o1)NCC1CC1	3	3	5.4*	0	1	8
c1ccc(Oc2cccc(OCCCCN3CCOCC3)c2)cc1	29	-4	-1	0	.	.
C/C=C(\C)CN1CCCC(C(=O)Nc2ccc(-c3cscn3)cc2)C1 (configuration not stated)	11	0	-2	0	.	.
COc1cccc(/C=N/NC(=O)c2ccc(-n3c(C)ccc3C)cc2O)c1O	64*	-32	5.4*	-1	-1	-11
O=C(OCc1c(Cl)cccc1Cl)c1ccco1	5	-3	1	0	.	.
N#Cc1cc2c(nc1SCc1ccc([N+](=O)[O-])cc1)CCCCC2	-1	2	6.1*	0	0	-9
CCC(C)C(=O)NCc1nnc2n1CCN(Cc1cc(C)ccc1C)CC2 (configuration not stated)	12	5	-2	0	.	.
Cc1cc2n(n1)C(c1cccc(O)c1)Nc1ccccc1-2 (configuration not stated)	11	7	7.9*	0	0	3
O=C1N(C2Cc3ccccc3C2)C[C@@H]2C[C@@H](c3ccc4nsnc4c3)N3CCC[C@@]123	-5	-27	9.4*	1	1	-3
